Laboratory results taken from PubChem BioAssay AID1159580 (chemical genetic matrix, 2015).
Screen size: about 5,500 compounds; about 2,000 (36%) were called active. Roughly 18% stayed inconclusive and do not appear here. Cut-off read from the data, not from the text of the source: active = normalized growth mostly below about 0.91 (no sharp cut-off); inconclusive = no clear call, values can overlap the other calls; inactive = mostly above about 0.92. The list shows a part of the results.

Assay: chemical genetic growth profiling, strain panel (AID 1159580);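 note: tested at 20 µM; growth read once vehicle control cultures reached saturation at 30 °C; 1 = growth at the plate median or of vehicle wells; lower values mean less growth of the strain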
Conditions: growth OD

Measured: normalized growth

NC(Cc1c[nH]c2ccccc12)C(=O)O (configuration not stated)
inactive: S. cerevisiae deletion strains, locus YJR075W, strain HOC1, active compounds read low 1 | S. cerevisiae deletion strains, locus YKL009W, strain mrt4, active compounds read low 1.01 | S. cerevisiae deletion strains, locus YKL068W, active compounds read low 0.99 | S. cerevisiae deletion strains, locus YKL085W, strain MDH1 (second series), active compounds read low 1.02 | S. cerevisiae deletion strains, locus YKL085W, strain MDH1, active compounds read low 1.02 | S. cerevisiae deletion strains, locus YKL160W, strain elf1, active compounds read low 1.02 | S. cerevisiae deletion strains, locus YKL190W, strain CNB1, active compounds read low 0.989 | S. cerevisiae deletion strains, locus YKR001C, strain vps1, active compounds read low 1 | S. cerevisiae deletion strains, locus YKR026C, strain gcn3, active compounds read low 1.02 | S. cerevisiae deletion strains, locus YKR091W, strain srl3, active compounds read low 1.02 | S. cerevisiae deletion strains, locus YLL001W, strain dnm1, active compounds read low 1.02 | S. cerevisiae deletion strains, locus YLL026W, active compounds read low 1.02 | S. cerevisiae deletion strains, locus YLL041C, strain sdh2, active compounds read low 1.01 | S. cerevisiae deletion strains, locus YLR027C, strain aat2, active compounds read low 1.01 | S. cerevisiae deletion strains, locus YLR039C, strain RIC1, active compounds read low 0.991 | S. cerevisiae deletion strains, locus YLR058C, strain SHM2, active compounds read low 0.975 | S. cerevisiae deletion strains, locus YLR102C, strain apc9, active compounds read low 0.992 | S. cerevisiae deletion strains, locus YLR113W, strain HOG1, active compounds read low 0.969 | S. cerevisiae deletion strains, locus YLR221C, strain rsa3, active compounds read low 1.01 | S. cerevisiae deletion strains, locus YLR258W, strain gsy2, active compounds read low 1.01 | S. cerevisiae deletion strains, locus YLR262C, strain YPT6 (second series), active compounds read low 1.03 | S. cerevisiae deletion strains, locus YLR262C, strain YPT6, active compounds read low 0.962 | S. cerevisiae deletion strains, locus YLR268W, strain sec22, active compounds read low 1.02 | S. cerevisiae deletion strains, locus YLR320W, strain mms22, active compounds read low 0.995 | S. cerevisiae deletion strains, locus YLR330W, strain CHS5, active compounds read low 0.99 | S. cerevisiae deletion strains, locus YLR342W, strain FKS1 (second series), active compounds read low 1.03 | S. cerevisiae deletion strains, locus YLR342W, strain FKS1, active compounds read low 1.02 | S. cerevisiae deletion strains, locus YLR357W, strain rsc2, active compounds read low 1.04 | S. cerevisiae deletion strains, locus YLR370C, strain arc18, active compounds read low 1.02 | S. cerevisiae deletion strains, locus YLR371W, strain rom2, active compounds read low 0.991 | S. cerevisiae deletion strains, locus YLR384C, strain iki3, active compounds read low 1.02 | S. cerevisiae deletion strains, locus YLR418C, strain cdc73, active compounds read low 1.04 | S. cerevisiae deletion strains, locus YML016C, strain PPZ1, active compounds read low 0.989 | S. cerevisiae deletion strains, locus YML032C, strain rad52, active compounds read low 0.992 | S. cerevisiae deletion strains, locus YML120C, strain ndi1, active compounds read low 1.01 | S. cerevisiae deletion strains, locus YML124C, strain tub3, active compounds read low 0.997 | S. cerevisiae deletion strains, locus YMR058W, strain fet3, active compounds read low 1.02 | S. cerevisiae deletion strains, locus YMR078C, strain ctf18, active compounds read low 0.979 | S. cerevisiae deletion strains, locus YMR125W, strain sto1, active compounds read low 1.03 | S. cerevisiae deletion strains, locus YMR129W, active compounds read low 1.02 | S. cerevisiae deletion strains, locus YMR205C, strain PFK2, active compounds read low 1.03 | S. cerevisiae deletion strains, locus YMR223W, strain ubp8, active compounds read low 1 | S. cerevisiae deletion strains, locus YMR231W, strain pep5, active compounds read low 1.02 | S. cerevisiae deletion strains, locus YMR263W, strain SAP30, active compounds read low 0.983 | S. cerevisiae deletion strains, locus YMR307W, strain GAS1, active compounds read low 1.08 | S. cerevisiae deletion strains, locus YNL067W, strain RPL9B, active compounds read low 0.992 | S. cerevisiae deletion strains, locus YNL071W, strain lat1, active compounds read low 1.02 | S. cerevisiae deletion strains, locus YNL128W, strain TEP1, active compounds read low 0.975 | S. cerevisiae deletion strains, locus YNL153C, strain GIM3, active compounds read low 0.992 | S. cerevisiae deletion strains, locus YNL183C, strain NPR1, active compounds read low 0.941 | S. cerevisiae deletion strains, locus YNL209W, strain ssb2, active compounds read low 1.03 | S. cerevisiae deletion strains, locus YNL233W, strain BNI4, active compounds read low 0.999 | S. cerevisiae deletion strains, locus YNL248C, strain rpa49, active compounds read low 1.02 | S. cerevisiae deletion strains, locus YNL250W, strain rad50, active compounds read low 0.975 | S. cerevisiae deletion strains, locus YNL271C, strain bni1, active compounds read low 1.01 | S. cerevisiae deletion strains, locus YNL298W, strain CLA4, active compounds read low 0.995 | S. cerevisiae deletion strains, locus YNL307C, strain MCK1, active compounds read low 0.991 | S. cerevisiae deletion strains, locus YNL322C, strain KRE1 (second series), active compounds read low 1.02 | S. cerevisiae deletion strains, locus YNL322C, strain KRE1, active compounds read low 0.989 | S. cerevisiae deletion strains, locus YNR049C, strain mso1, active compounds read low 1.02 | S. cerevisiae deletion strains, locus YNR052C, strain pop2, active compounds read low 0.991 | S. cerevisiae deletion strains, locus YOL006C, strain TOP1, active compounds read low 1.03 | S. cerevisiae deletion strains, locus YOL012C, strain htz1 2.02 | S. cerevisiae deletion strains, locus YOL147C, strain pex11, active compounds read low 0.998 | S. cerevisiae deletion strains, locus YOR001W, strain rrp6, active compounds read low 0.992 | S. cerevisiae deletion strains, locus YOR061W, strain CKA2, active compounds read low 0.973 | S. cerevisiae deletion strains, locus YOR069W, strain VPS5, active compounds read low 0.991 | S. cerevisiae deletion strains, locus YOR070C, strain gyp1, active compounds read low 1.02 | S. cerevisiae deletion strains, locus YOR080W, strain dia2, active compounds read low 1.02 | S. cerevisiae deletion strains, locus YOR083W, strain WHI5, active compounds read low 1.01 | S. cerevisiae deletion strains, locus YOR106W, strain vam3, active compounds read low 1 | S. cerevisiae deletion strains, locus YOR136W, strain idh2, active compounds read low 0.992 | S. cerevisiae deletion strains, locus YOR144C, strain elg1, active compounds read low 1 | S. cerevisiae deletion strains, locus YOR184W, strain ser1, active compounds read low 1 | S. cerevisiae deletion strains, locus YOR231W, strain MKK1, active compounds read low 0.946 | S. cerevisiae deletion strains, locus YOR265W, strain rbl2, active compounds read low 1.01 | S. cerevisiae deletion strains, locus YOR270C, strain vph1, active compounds read low 1.04 | S. cerevisiae deletion strains, locus YOR290C, strain snf2, active compounds read low 1.01 | S. cerevisiae deletion strains, locus YOR316C, strain cot1, active compounds read low 0.981 | S. cerevisiae deletion strains, locus YPL051W, strain arl3, active compounds read low 1.01 | S. cerevisiae deletion strains, locus YPL055C, strain LGE1, active compounds read low 0.981 | S. cerevisiae deletion strains, locus YPL078C, strain atp4, active compounds read low 1.01 | S. cerevisiae deletion strains, locus YPL106C, strain sse1, active compounds read low 1.02 | S. cerevisiae deletion strains, locus YPL240C, strain hsp82, active compounds read low 1.02 | S. cerevisiae deletion strains, locus YPL241C, strain CIN2, active compounds read low 0.995 | S. cerevisiae deletion strains, locus YPL256C, strain CLN2, active compounds read low 0.963 | S. cerevisiae deletion strains, locus YPR119W, strain clb2, active compounds read low 0.996 | S. cerevisiae deletion strains, locus YPR141C, strain kar3, active compounds read low 0.985 | S. cerevisiae deletion strains, locus YPR163C, strain tif3, active compounds read low 0.998 | S. cerevisiae deletion strains, locus YPR167C, strain met16, active compounds read low 1 | S. cerevisiae deletion strains, strain wtn01, active compounds read low 0.984 | S. cerevisiae strains, strain wild type, active compounds read low 0.997
